The compounds below were run on TNK2. Conditions: concentration: 1 μM,replicates: in singlicate; n = 1.
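Also: KINOMEscan kinase panel screen.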

Point of comparison: `CN(c1cccc(CNc2nc(Nc3ccc4c(c3)CC(=O)N4)ncc2C(F)(F)F)c1)S(C)(=O)=O`, “%Inh” value 67%. Against it:
- OCCn1cc(-c2cnc3nnn(Cc4ccc5ncccc5c4)c3n2)cn1 — lower, 0%
- CC(=O)Nc1nc2cnc(Nc3cc(NC(=O)c4cccc(CC(C)(C)C#N)c4)ccc3C)nc2s1 — lower, 0%
- CCNCC(Cc1ccccc1)NC(=O)c1cc(Br)c(-c2ccnc3[nH]ccc23)s1.Cl.Cl (stereo not shown) [GSK1383280] — lower, 10%
- N#Cc1cccc(C(=O)NC2CCN(c3ccnc(Nc4ccc(F)cc4)n3)C2)c1 (stereo not shown) [GSK1379708] — lower, 4%
- CN1CCN(CCCNc2nccc(-c3c(-c4ccc(F)cc4)nn4cc(C(N)=O)ccc34)n2)CC1 [GW622475] — lower, 13%
- O=C(Nc1n[nH]c2cc(-c3ccco3)ccc12)C1CC1 [SB-737447] — lower, 0%
- CCOC(=O)N1CCC(n2cnc(-c3ccc(F)cc3)c2-c2ccnc(N)n2)CC1 [SB-219952] — lower, 12%
- COc1cc2ncn(-c3cc(OCC4CCCCC4)c(C(N)=O)s3)c2cc1OC [GSK204559] — lower, 4%
- CSc1nccc(-c2c(-c3ccc(F)cc3)ncn2CCCN2CCOCC2)n1.Cl [SB-217146] — lower, 0%
- CCn1c(-c2nonc2N)nc2cncc(Br)c21 [SB-738004] — lower, 0%
- Cn1ccc2ncnc(Oc3ccc(NC(=O)Nc4cccc(C(F)(F)F)c4)c(F)c3)c21 — lower, 0%
- Cc1cccc(-c2nc(Nc3ccncc3)c3sccc3n2)n1 [GW869641] — lower, 0%
- Cn1cc(-c2cccc3c(N)c(C(N)=O)nnc23)cn1 — lower, 0%
- CCN1CCN(CCCC(=O)Nc2n[nH]c3nc(-c4ccc(O)cc4)c(Br)cc23)CC1 [SB-731579] — lower, 0%
- Cn1ccc2ncnc(Oc3ccc(NC(=O)Nc4cc(C(C)(C)C)on4)c(Cl)c3)c21 — lower, 0%
- Cc1n[nH]c2cc(Nc3ccnc(Nc4cccc(CN5CCOCC5)c4)n3)ccc12 [GW682569] — lower, 10%
- CS(=O)(=O)c1cccc(CNc2nc(Nc3ccc4c(c3)[C@@H]3C[C@@H]4CNC3=O)ncc2C(F)(F)F)c1 — lower, 56%
- Cc1ccc(C(=O)Nc2ccc(Oc3ccc4nc(NC(=O)C5CC5)cn4c3)c(F)c2)c(=O)n1-c1ccccc1 — lower, 0%
- COC(=O)Nc1nc2cc(Oc3ccc(NC(=O)Nc4cc(C(F)(F)F)ccc4Cl)cc3)ccc2[nH]1.Cl [GW697465] — lower, 8%
- CC(C)c1nc(-c2cccc(NS(=O)(=O)c3ccccc3)c2)c(-c2ccnc(Nc3ccc4c(c3)CN(C)CC4)n2)s1 [GSK1649598] — higher, 96.2%
- Cn1ccc2ncnc(Oc3ccc(NC(=O)Nc4cccc(C(F)(F)F)c4)c(Cl)c3)c21 — lower, 0%
- CC(=O)Nc1ccc(-c2cc3ncnc(SCC(=O)O)c3s2)cc1 — lower, 0%
- C[C@@H](Oc1cc(-n2cnc3cc(-c4cnn(C)c4)ccc32)sc1C(N)=O)c1ccccc1Cl [GSK580432] — lower, 64%
- CC(C(=O)NC1CCN(c2ccnc(Nc3ccc(F)cc3)n2)C1)c1ccc(Cl)cc1 (stereo not shown) [GSK1379713] — lower, 0%
- c1ccc(Oc2ccc(Nc3ccnc4ccc(-c5ccccn5)cc34)cc2)cc1 [GW407034] — lower, 23%
- COc1cc2c(Nc3ccc(NC(=O)c4ccccc4)cc3)ncnc2cc1OCCCN1CCOCC1 [GSK301329] — lower, 66%
- Nc1nccc(-c2ccc3c(N)n[nH]c3c2)n1 [GSK1034945] — lower, 5%
- CNC(=O)c1ccccc1Nc1nc(Nc2cccc(CS(C)(=O)=O)c2)ncc1C.O=CO [GSK1520489] — higher, 98.9%
- C[C@@H]1CNc2c(sc3ccc4nc(-c5ccncc5)ccc4c23)C(=O)N1 — lower, 0%
- CCn1c(-c2nonc2N)nc2cncc(CNC3CCNCC3)c21.Cl [SB-747651] — lower, 8%
- O=C(Nc1cccc(Oc2ccc3nccn3n2)c1)Nc1cccc(C(F)(F)F)c1 — lower, 0%
- Cc1ccc(Nc2ccnc(Nc3ccc4c(c3)CS(=O)(=O)C4)n2)cc1O.Cl [GW579362] — higher, 80%
- O=C(Nc1cccc(C(F)(F)F)c1)c1cccc(Oc2ccc3nccn3n2)c1 — lower, 0%
- NC(=O)c1ccc(-c2cc3ncnc(SCC(=O)O)c3s2)cc1 — lower, 0%
- COC(=O)c1cccc(NC(=O)NC2CCN(c3ccnc(Nc4cc(OC)c(OC)c(OC)c4)n3)C2)c1 (stereo not shown) [GSK1379767] — lower, 4%
- Cc1cccc2c(-c3ccncc3)c(-c3ccc(F)cc3)nn12.Cl [GW461487] — lower, 9%

From paper PMC5540273 (PLoS ONE, 2017)
